Screening results as filed in PubChem BioAssay.
Pf Dd2 inh: Plasmodium falciparum Dd2 growth inhibition | P. falciparum Dd2 growth, SYBR Green, 72 h | Potency, µM (series often up to 28.9 µM), actives largely listed as inhibitors | 4.3% of 120,000 active | AID 1347417; active = well fitted inhibition curve with a large enough effect; also: nearly all actives have a fitted effect of over 65% in size
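Readout: SYBR Green fluorescence, 485 nm excitation, 535 nm emission, after ~16 h lysis at 37C. Before that, Dd2-infected red cells (2.5% hematocrit) grew 72 h with compound, 29 uM top final concentration.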
Of the large screens only hits and unclear results are named; the others gave an inactive call. Only a selection was taken, and hits are over-represented in it overall.

CCN(CC)Cc1nc(C2(O)CCN(Cc3ccc(C(F)(F)F)cc3)CC2)cs1	Pf Dd2 inh 11µM
CCOc1ccccc1NC(=O)c1c(NC(=O)COc2ccc(Cl)cc2)sc2c1CCCCC2	none
O=C(C[C@@H]1CCNC[C@@H]1Cc1cc(CSc2ccccc2)on1)NCc1cccnc1	none
Cc1cnccc1N1CCCN(C(=O)Cn2ccnc2-c2ccccc2)CC1	none
CCn1ccc(C(=O)N2CCC(Cc3ccc(C(=O)N4CCOCC4)cc3)CC2)n1	none
CC1CCN(S(=O)(=O)c2ccc3nc(N4CCN(c5ccc(F)cc5)CC4)ccc3c2)CC1	none
CC(C)NC[C@H]1COCc2nc3cc(S(C)(=O)=O)ccc3n21	none
COc1ccc(C2=CC(c3cc(Br)ccc3F)n3c(nc4ccccc43)N2)cc1 (centres undefined)	none
O=C(Nc1ccc(F)cc1)c1cc2cccnn2n1	none
COc1cccc(C2CCN(Cc3cn(-c4ccccc4)nn3)C2)c1OC (centres undefined)	Pf Dd2 inh 13µM
CCN(CC)S(=O)(=O)c1ccc(C(=O)NCCSc2c(-c3ccc(C)cc3)[nH]c3ccccc23)cc1	Pf Dd2 inh 10µM
O=C(Nc1ccc(F)c(F)c1)C1CCCN1S(=O)(=O)c1cccc2nsnc12 (centres undefined)	Pf Dd2 inh 11µM
CC(C)NC(=O)CCC[C@@H]1[C@H]2CCCN3CCC[C@@H](CN1C(=O)c1cccnc1)[C@@H]23	none
CCOC(=O)N1CCN(C2CCCN(Cc3cc(C)ccc3-n3cccn3)C2)CC1 (centres undefined)	Pf Dd2 inh 10µM
CC(C)NC(=O)N1CCN2C(=O)c3cc(-c4ccccc4F)ccc3NC(=O)[C@H]2C1	none
COc1ccc(-c2cc(N3CCC(NC(=O)c4ccccc4Br)C3)n[nH]2)cc1 (centres undefined)	none
Cc1ccc(C(=O)N2CCC(OC3CCN(Cc4ccccc4)CC3)CC2)cc1	Pf Dd2 inh 8.91µM
CC(=O)N1CCC(N2CCC[C@H]2c2nc(-c3ccc(-n4ccnc4)nc3)no2)CC1	none
COc1cc(CN2CCN(S(=O)(=O)c3ccccc3)CC2)cc(OC)c1O	none
COc1ccc(-c2cc(N3CCC(NC(=O)c4cccc(C#N)c4)CC3)n[nH]2)cc1	none
COc1ccc(CCNC(=O)CN2C(=O)C(c3ccccc3)=NC2(C)C)cc1OC	none
CCOc1ccc(C(=O)c2cn(CC(=O)Nc3cc(OC)ccc3OC)c3cc(OC)c(OC)cc3c2=O)cc1	none
O=[S+]1([O-])CCCN1C1CCN([S+](=O)([O-])c2ccc(C(F)(F)F)cc2)CC1	none
Cc1ccc(C(=O)N2CCC3(CC2)N=C(c2ccc(Cl)cc2)NO3)cc1F	none
COc1ccccc1N1CCN(C(=O)C2CC(=O)N(c3n[nH]c4cccc(F)c34)C2)CC1 (centres undefined)	Pf Dd2 inh 7.08µM
Cn1c(CN2CCC(O)CC2)nnc1C1CCCN(C(=O)CCN)C1 (centres undefined)	none
O=C(C[C@@H]1CCNC[C@@H]1Cc1cc(CSc2ccccc2)on1)NCCN1CCOCC1	none
Cc1cc(N2CCC(NS(=O)(=O)c3cn(C)c(C)n3)C2=O)ccc1F (centres undefined)	none
COCCO[C@H]1C(=O)N(C2CCN(S(=O)(=O)c3cn(C)cn3)CC2)[C@H]1c1ccncc1	none
Cc1ccc(CCNC(=O)C2CCCN(c3nnc(C)c4c(C)n(-c5ccccc5)nc34)C2)cc1 (centres undefined)	none
O=c1n(-c2ccc(Cl)cc2)nc2n1CCN(Cc1ccc(C(F)(F)F)cc1)C2	none
C=CCC1(CO)CCCN(C(=O)CCN(C)S(C)(=O)=O)C1 (centres undefined)	none
CCOC(=O)c1c(C)[nH]c(C)c1S(=O)(=O)N1CCC(C(=O)N2CCN(c3cccc(C)c3C)CC2)CC1	none
CCCCOc1ccc(-c2nn(-c3ccccc3)cc2C2NC(=O)NC(C)=C2C(=O)OC)cc1 (centres undefined)	none
CCn1ccc(C(=O)N2CCCCCCNC(=O)[C@@H]3CCCC[C@@H]32)n1	none
CNC(=O)N1C[C@@H](CN(C)C)[C@H](NS(=O)(=O)c2ccc3c(c2)CCC3)C1	none
CC[C@H](C)[C@H](N)C(=O)N1CCC2(CC1)Nc1ccccc1NC2=O	none
CN1C(=O)CCCCC1C(=O)N1CCCCC1 (centres undefined)	none
COc1ccc(-c2c(C)c3ccc(O)c(CN4CCCC(C)C4)c3oc2=O)cc1OC (centres undefined)	Pf Dd2 inh 11µM
CCc1ccc2nc(N(Cc3cccnc3)C(=O)c3ccc(C#N)cc3)sc2c1	Pf Dd2 inh 8.9µM
c1cncc(CN2CCC(C3CCN(Cc4ccc[nH]4)C3)CC2)c1 (centres undefined)	none
CN(Cc1ccsc1)C(=O)c1ccc(C#CC(C)(C)O)o1	none
COc1cccc(-c2noc(CC3CCN(C(=O)c4ccc(F)c(F)c4)CC3)n2)c1	none
COc1cccc(-c2noc(Nc3ccc4c(c3)OCCO4)n2)c1	none
Cc1cccc(-n2nc(C)c(CCC(=O)N3CCSCC3)c2Oc2ccccc2C)c1	Pf Dd2 inh 8.9µM
Cc1ccc(C)c(NC(=O)c2nnn(CC(=O)Nc3cccc(C)c3C)c2N)c1	none
CC(C)C[C@@H]1N[C@H](C(=O)NC2CCCC2)Cc2cn(CC3CC3)c3cccc1c23	none
Cn1cccc1CN[C@H]1[C@H](O)[C@@H](N2CCC(C(N)=O)CC2)[C@@H]2OC[C@H]1O2	none
